Compound activity deposited in PubChem BioAssay by National Center for Advancing Translational Sciences (NCATS).
Rows were chosen to be rich in hits. Some 12% of all compounds tested hit in one or more screens of this group.
BAZ2B block = qHTS Assay for Inhibitors of BAZ2B; Potency, µM (highest dose often 114 µM), inactives show at the top dose activity change, negative = inhibition, most hits filed as inhibitors; Bromodomain adjacent to zinc finger domain protein 2B (Homo sapiens), Q9UIF8; actives 4.4% (n = 360,000); AlphaScreen BAZ2B-H3K14Ac peptide displacement; AID 504333, 2011; note: potency is the fitted concentration of half-maximal effect; % is set by controls: 0 for no effect and ±100 for the full control effect; nearly all actives have a fitted effect of over 60% in size
Target sequence (Q9UIF8 whole entry, looked up, the tested form may be a part): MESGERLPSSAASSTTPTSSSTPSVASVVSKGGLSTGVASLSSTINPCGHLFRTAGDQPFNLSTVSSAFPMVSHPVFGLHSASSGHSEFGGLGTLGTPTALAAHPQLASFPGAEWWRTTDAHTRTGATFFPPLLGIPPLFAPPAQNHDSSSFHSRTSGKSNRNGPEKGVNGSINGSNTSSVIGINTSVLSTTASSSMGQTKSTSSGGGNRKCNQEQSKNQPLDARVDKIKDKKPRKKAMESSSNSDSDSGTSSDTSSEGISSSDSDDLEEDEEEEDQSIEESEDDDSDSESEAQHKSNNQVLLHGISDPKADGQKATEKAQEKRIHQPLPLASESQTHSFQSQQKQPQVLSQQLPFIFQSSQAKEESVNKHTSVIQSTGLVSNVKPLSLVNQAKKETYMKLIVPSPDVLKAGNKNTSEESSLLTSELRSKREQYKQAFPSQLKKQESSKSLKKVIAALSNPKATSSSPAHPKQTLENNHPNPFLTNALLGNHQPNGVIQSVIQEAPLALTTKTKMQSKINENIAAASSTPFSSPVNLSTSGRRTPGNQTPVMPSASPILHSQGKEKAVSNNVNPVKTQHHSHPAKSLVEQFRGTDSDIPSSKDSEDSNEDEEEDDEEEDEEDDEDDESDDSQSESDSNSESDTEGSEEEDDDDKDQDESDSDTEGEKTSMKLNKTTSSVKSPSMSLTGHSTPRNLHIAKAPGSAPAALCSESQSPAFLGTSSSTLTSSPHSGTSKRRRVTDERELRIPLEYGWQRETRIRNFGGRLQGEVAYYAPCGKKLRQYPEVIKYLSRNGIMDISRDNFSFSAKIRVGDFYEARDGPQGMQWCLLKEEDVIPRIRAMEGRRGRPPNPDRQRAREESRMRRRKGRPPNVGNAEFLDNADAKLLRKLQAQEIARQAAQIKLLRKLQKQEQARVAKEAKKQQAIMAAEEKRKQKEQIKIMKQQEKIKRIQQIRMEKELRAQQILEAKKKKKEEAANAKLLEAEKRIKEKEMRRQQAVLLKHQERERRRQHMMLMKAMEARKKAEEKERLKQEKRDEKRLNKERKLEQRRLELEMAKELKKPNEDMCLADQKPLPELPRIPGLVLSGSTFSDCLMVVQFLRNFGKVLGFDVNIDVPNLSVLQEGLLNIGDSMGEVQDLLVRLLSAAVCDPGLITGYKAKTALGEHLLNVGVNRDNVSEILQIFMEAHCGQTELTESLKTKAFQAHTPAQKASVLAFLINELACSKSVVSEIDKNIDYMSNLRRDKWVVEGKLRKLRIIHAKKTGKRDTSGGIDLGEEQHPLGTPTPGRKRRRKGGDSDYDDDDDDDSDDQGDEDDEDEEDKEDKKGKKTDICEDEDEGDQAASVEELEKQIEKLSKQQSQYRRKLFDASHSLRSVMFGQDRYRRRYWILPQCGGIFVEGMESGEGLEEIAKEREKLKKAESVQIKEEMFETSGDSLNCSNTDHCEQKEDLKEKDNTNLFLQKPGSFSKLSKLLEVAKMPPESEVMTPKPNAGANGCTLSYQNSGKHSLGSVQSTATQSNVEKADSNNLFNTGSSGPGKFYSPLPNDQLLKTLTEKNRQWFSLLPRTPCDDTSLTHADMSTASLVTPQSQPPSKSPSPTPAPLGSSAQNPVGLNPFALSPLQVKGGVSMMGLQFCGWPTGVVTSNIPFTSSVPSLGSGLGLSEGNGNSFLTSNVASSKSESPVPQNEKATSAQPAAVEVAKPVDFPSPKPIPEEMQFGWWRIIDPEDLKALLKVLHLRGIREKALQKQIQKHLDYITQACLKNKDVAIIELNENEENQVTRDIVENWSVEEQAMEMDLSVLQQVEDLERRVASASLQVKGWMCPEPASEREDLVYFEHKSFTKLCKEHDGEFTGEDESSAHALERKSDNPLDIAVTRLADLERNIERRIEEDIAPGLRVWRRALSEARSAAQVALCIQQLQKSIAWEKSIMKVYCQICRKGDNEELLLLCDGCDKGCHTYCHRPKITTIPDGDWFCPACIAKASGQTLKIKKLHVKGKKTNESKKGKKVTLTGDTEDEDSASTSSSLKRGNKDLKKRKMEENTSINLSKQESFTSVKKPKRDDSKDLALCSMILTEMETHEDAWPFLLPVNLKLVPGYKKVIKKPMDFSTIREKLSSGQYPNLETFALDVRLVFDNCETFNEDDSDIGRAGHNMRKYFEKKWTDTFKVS
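Compounds, titrated to a top concentration of 110 uM, were incubated 30 min at room temperature with preformed BAZ2B/acetyl-K14 H3 peptide complex (50 nM each). Proximity signal was measured by AlphaScreen after 20 min with beads.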
HP1b binding inh = HTS for Inhibitors of HP1-beta Chromodomain Interactions with Methylated Histone Tails | Chromobox protein homolog 1 (Homo sapiens), P83916 | AlphaScreen HP1-beta / biotin-H3K9me3 peptide binding | Potency, µM (doses to about 114 µM), without a hit: top-dose activity change, negative = inhibition, most hits filed as inhibitors | actives 0.56% (n = 390,000); note: potency is the fitted concentration of half-maximal effect; nearly all actives have a fitted effect of over 70% in size
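Compound inhibition of the preformed complex between 50 nM HP1-beta and 50 nM biotinylated H3K9me3 peptide was read by AlphaScreen. Buffer was PBS pH 7.4 with 0.01% Tween-20. Incubations ran 30 min at room temperature, with 10 ug/mL donor/acceptor beads.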
G9a inh-1 = qHTS Assay for Inhibitors of Histone Lysine Methyltransferase G9a. Histone-lysine N-methyltransferase EHMT2 (Homo sapiens), Q96KQ7. G9a H3K9 monomethylation, AlphaScreen, 2 h. Potency, µM (titrated, usually from 102 µM), without a hit: at the highest dose activity, negative = inhibition, usual class: inhibitors. actives 8.8% (n = 350,000). AID 504332, 2011; note: potency is the fitted concentration of half-maximal effect; % is set by controls: 0 for no effect and ±100 for the full control effect; nearly all actives have a fitted effect of over 75% in size
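Enzyme 20 nM + cpd, 15 min RT; add b-H3K9 pep 500 nM / SAM 20 uM; 2 h RT; anti-H3K9me1 Ab 0.5 ug/mL + SA donor / anti-rabbit acceptor beads 20 ug/mL each, 10 min; AlphaScreen read.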
PI5P4K alpha inh = qHTS for Inhibitors of phosphatidylinositol 5-phosphate 4-kinase (PI5P4K); Phosphatidylinositol 5-phosphate 4-kinase type-2 alpha (Homo sapiens), P48426; PI5P4Kalpha enzyme, ADP-Glo luminescence, 60 min; active compounds read low; max response, %; actives 1.2% (n = 330,000); AID 652105, 2013; active = max response of -50% or lower; inconclusive = between -30% and -50%; inactive = -30% or higher; note: value at the top dose of about 77 µM; % is set by controls: 0 for no effect and ±100 for the full control effect
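PI5P4Kalpha ADP-Glo assay; 5 microM ATP final; 60 min RT reaction; HEPES pH 7.4/EGTA/CHAPS, 5% DMSO; controls lacking substrate or enzyme; luminescent end-point.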
PLK1 PBD block = qHTS for Inhibitors of PLK1-PDB (polo-like kinase 1 - polo-box domain): Primary Screen; Plk1 PBD binding of FITC phosphopeptide, fluorescence polarization; actives 2.8% (n = 360,000); AID 720504, 2013; Potency, µM, for the others: max response, negative = inhibition, actives largely listed as inhibitors; Serine/threonine-protein kinase PLK1 (Homo sapiens), P53350; note: potency is the fitted concentration of half-maximal effect; series mostly up to about 57 µM; % is set by controls: 0 for no effect and ±100 for the full control effect; nearly all actives have a fitted effect of over 65% in size
JMJD2A Tudor inh = qHTS Assay for Inhibitors of JMJD2A-Tudor Domain; Lysine-specific demethylase 4A (Homo sapiens), O75164; AlphaScreen JMJD2A-Tudor / H3K4me3 peptide binding; Potency, µM (doses to about 114 µM), for inactives: at the highest dose activity change, negative = inhibition, hits mostly inhibitors; actives 4.4% (n = 390,000); note: potency is the fitted concentration of half-maximal effect; % is set by controls: 0 for no effect and ±100 for the full control effect; nearly all actives have a fitted effect of over 50% in size
G9a inh-2 = qHTS Assay for Inhibitors of Histone Lysine Methyltransferase G9a: Hit Confirmation | Potency, µM, usual class: inhibitors | actives 89% (n = 370) | shares compounds with JMJD2A Tudor inh | G9a H3K9 monomethylation, AlphaScreen, 2 h; note: potency is the fitted concentration of half-maximal effect; nearly all actives have a fitted effect of over 65% in size
RGS4 confirm = qHTS for Inhibitors of Regulator of G Protein Signaling(RGS) 4: Hit Validation. AID 602388, 2012. shares compounds with JMJD2A Tudor inh. RGS4 GAP activity, Transcreener GDP fluorescence polarization. Potency, µM, actives largely listed as inhibitors. actives 80% (n = 25)
* = called active by the depositor; ? = inconclusive; nt = not tested or not shown; [ ] = dose if it differs, or a comment. Unless noted, calls come from the whole dose curve; as a rule, active = well fitted curve in the direction sought with a large enough effect; inconclusive = small, poorly fitted or top-dose-only effect, or another doubt; inactive = no such curve, though single readings can be large; an effect the other way counts as inactive or inconclusive.

SMILES	BAZ2B block	HP1b binding inh	G9a inh-1	PI5P4K alpha inh	PLK1 PBD block	JMJD2A Tudor inh	G9a inh-2	others
CCCCCNc1nc2c(-c3ccccc3)nnn2c2ccccc12	-2%	37%	11%[59 µM]	nt	nt	-10%	nt
Cc1cccc(NC(=S)NNc2ncc(C(F)(F)F)cc2Cl)c1	8%	?	-11%[59 µM]	-5	-5%	-29%	nt
Cn1nc(C(=O)Nc2nc(-c3ccccn3)cs2)c2ccccc2c1=O	18µM*	?	4.5µM*	-28	13µM*	22µM*	nt	RGS4 confirm=11*
O=C(Nc1ccc(N2CCCC2)cc1)c1cccc(-c2cc3ccccc3oc2=O)c1	?	8.9µM*	1.6µM*	?	2.7µM*	28µM*	1.1*
CC(C)CC(NC(=O)C1CCC(=O)N1C(=O)OCc1ccccc1)C(=O)NC(Cc1ccccc1)C(N)=O (stereo not drawn)	2%	11%	1%	-2	-3%	-13%	nt
O=C(Nc1ccc(N2CCCC2)cc1)c1cccc(F)c1	?	?	?	nt	-11%	50µM*	1.6*
CCC1S/C(=N/C(=O)NC2CCCCC2)NC1=O (stereo not drawn)	-2%	33%	4%[59 µM]	-1	2%	-9%	nt
CN(C)c1ccc(CNC(=O)c2cccc(NC(=O)N3CCSc4ncccc43)c2)cc1	?	-15%	2.8µM*	nt	nt	?	18*
Cc1ccc(S(=O)(=O)c2nc(-c3ccccc3)oc2N2CCCCCC2)cc1	-38%	?	?	nt	nt	-30%	nt
COc1cccc(NC(=O)C2CC(=O)n3cnnc3S2)c1 (stereo not drawn)	?	-75%	0.63µM*	-3	?	18µM*	0.18*
COc1cccc(C(C)(O)c2nc(-c3ccc(N(C)C)cc3)cs2)c1 (stereo not drawn)	nt	nt	nt	11	-3%	nt	nt
COc1ccc2oc(=O)c(C(=O)Nc3ccc(C(=O)O)cc3)cc2c1	-1%	35%	-29%[59 µM]	nt	nt	-8%	nt
COCCCNC(=O)c1c(NC(=O)Cc2coc3cc(C)cc(C)c23)sc2c1CCCC2	-12%	24%	-9%[59 µM]	nt	nt	-11%	nt
COc1ccccc1/C=C/C=C1N=C(/C=C/c2ccc(Cl)cc2)OC/1=O	?	?	?	-7	-7%	?	nt
COc1ccc(/C=C2\SC(=N)N(c3nccs3)C2=O)cc1OC	0%	9%	-17%	-23	-17%	?	nt
CN(C)c1ccc(CNc2ccc3c(c2)ncn3C)cc1	18µM*	20µM*	?	nt	-13%	18µM*	10*
CC(=O)Nc1ccc(S(=O)(=O)NCCC(=O)OCC(=O)NNC(=O)c2ccccc2)cc1	-8%	32%	-24%	-7	-1%	-17%	nt
O=C(Nc1ccc(N2CCCC2)cc1)c1ccccc1F	?	-7%	1.8µM*	nt	-15%	?	2.8*
CC(C)CCNC(=O)c1ccc(NC(=O)N2CCCCc3ccccc32)cc1	-2%	38%	7%[59 µM]	nt	nt	7%	nt
COc1ccc(CN2CCc3ccccc3C2)cc1Br	50µM*	-27%	2.2µM*	6	-7%	28µM*	11*
COc1cccc(OC)c1C(=O)N1CCN(Cc2ccccc2C(F)(F)F)CC1	20µM*	?	?	4	-14%	7.9µM*	4.5*
Cc1ccc(-c2nc3ccccn3c2Nc2ccc3c(c2)OCO3)o1	35µM*	?	7.9µM*	nt	nt	50µM*	nt	RGS4 confirm=?
C=C(C)c1cccc(C(C)(C)NC(=O)N2CCN(C(=O)OCC)CC2)c1	nt	nt	nt	1	1%	nt	nt
Cc1nc(NC(=O)CSc2ccccc2N)sc1C	-39%	1%	?	nt	?	-18%	18*
CCc1ccc(C(=O)CC2(O)C(=O)N(Cc3ccc(C)cc3)c3ccccc32)cc1 (stereo not drawn)	10µM*	?	5.6µM*	nt	nt	40µM*	nt	RGS4 confirm=24*
SMILES	BAZ2B block	HP1b binding inh	G9a inh-1	PI5P4K alpha inh	PLK1 PBD block	JMJD2A Tudor inh	G9a inh-2	others
COc1ccc(C(=O)c2sc(Nc3cccc(OC)c3)c(C(=O)Nc3cccc(C)c3C)c2N)cc1	-39%	-11%	?	-1	-6%	?	4.5*
CCCn1cnc2cc(NCc3ccccc3OCC)ccc21	40µM*	?	1.8µM*	nt	nt	56µM*	2.6*
CC(C)=CCC/C(C)=C/CNC(=O)C[C@H]1C[C@H](C(=O)N(C(C)C)C(C)C)[C@@]2(C)c3[nH]c4cc(-c5ccco5)ccc4c3CCN2C1=O	nt	-2%	nt	-8	-5%	?	nt
O=S(=O)(Nc1nc2ccccc2nc1Cl)c1ccc(Br)cc1	nt	59%	?	0	-15%	-16%	nt
CCOc1ccc(CNc2ccc3c(c2)nc(C)n3C)cc1	-9%	-10%	1.6µM*	1	-7%	-35%	6.3*
CN(Cc1ccc(Cl)cc1)C(CCc1ccccc1)C(=O)NC1CCCCC1 (stereo not drawn)	nt	nt	nt	11	-7%	nt	nt
CCOC(=O)C1CCN(C(=O)Cn2c(=O)oc3cc(S(=O)(=O)N4CCC(C)CC4)ccc32)CC1	-4%	35%	6%[59 µM]	nt	nt	-18%	nt
